The results in this text go back to PubChem BioAssay (NCI).

Test in all cases: NCI-60 one-dose screen, 48 h (100 = growth as untreated, 0 = no growth, -100 = all killed)
Assay [1] deals with NCI-H23 lung. Conditions: 10 µM unless noted.
The subject of assay [2] is NCI-H226 lung. To be noted: 10 µM unless noted.
Assay [3] deals with NCI-H322M lung. To be noted: 10 µM unless noted.
The test system of assay [4] is HOP-62 NSCLC. To be noted: 10 µM unless noted.
Assay [5] has as its system NCI-H460 lung. Conditions: 10 µM unless noted.
Assay [6] has as its system HOP-92 NSCLC. Conditions: 10 µM.
The subject of assay [7] is NCI-H522 lung. To be noted: 10 µM unless noted.
For assay [8], the system named is A549/ATCC NSCLC. To be noted: 10 µM unless noted.
The subject of assay [9] is 786-0 renal. To be noted: 10 µM unless noted.
Assay [10] has as its system COLO 205 colon. To be noted: 10 µM unless noted.
The subject of assay [11] is DU-145 prostate. Conditions: 10 µM unless noted.
Assay [12] relates to K-562 leukemia. To be noted: 10 µM unless noted.
In assay [13] the test system is MALME-3M melanoma. To be noted: 10 µM unless noted.
The test system of assay [14] is MDA-MB-231 breast. Conditions: 10 µM unless noted.
Assay [15] relates to RXF 393 renal. To be noted: 10 µM unless noted.
Assay [16] concerns SF-268 CNS. To be noted: 10 µM unless noted.
For assay [17], the system named is SF-295 CNS. Conditions: 10 µM unless noted.
For assay [18], the system named is SF-539 CNS. Conditions: 10 µM unless noted.
Assay [19] has as its system UACC-257 melanoma. To be noted: 10 µM unless noted.

Compounds without any hit were thinned out: in the full panel of roughly 83,000, 20% have a hit.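 Values shown are percent growth following 48 h exposure of cells in 96-well plates to a single concentration of compound; below 10 was considered active.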 A number with no mark means an inactive call. Calls of active or inactive are those of the source.

Regarding `O=S(=O)(NCCCNc1nccc(-n2cnc3ccccc32)n1)c1ccc(C(F)(F)F)cc1`, the growth in [1] was 91.3%; in assay [2] it was 77.8%; in assay [3], 103%; in [4], 87.1%; in assay [5], 89.8%; in assay [6], 80.2%. For the same compound, the growth in [7] was 70%; in assay [8], 86.3%; in [9], 91.2%; in [10] it was 96.4%; in [11], 94.5%; in assay [12], 67.6%. The growth in assay [13] was 98.4%; in assay [14] it was 83.1%; in [15] it was 105%; in assay [16] it was 86.8%; in [17], 81.2%; in assay [18] it was 87.9%. For the same compound, the growth in assay [19] was 97.8%.
`CCCCc1nc(/C=N/Nc2nc(Nc3ccccc3)nc(Nc3ccc(S(N)(=O)=O)cc3)n2)c(Cl)[nH]1`: the growth in assay [1] is 101%; in assay [2], 99%; in [3], 99.1%; in assay [4], 101%; in assay [5], 100%; in [6] it was 60.1%. For the same compound, the growth in assay [7] was 41.9%; in assay [8], 108%; in assay [9], 95.3%; in [10] it was 72%; in [11] it was 84.6%; in assay [12], 38%. Also, the growth in assay [13] is 99.7%; in [14] it was 67%; in assay [15], 117%; in assay [16] it was 65.9%; in assay [17] it was 102%; in assay [18], 81.2%. In addition, in assay [19], the growth is 108%.
Turning to `O=C(Nc1cccc(C(F)(F)F)c1)c1cc(-c2ccc(F)cc2F)ccc1O`, the growth in [1] is -4.34% (active); in assay [2] it was 9.06% (active); in [3], 4.46% (active); in assay [4], 12.8%; in [5], 2.67% (active); in [6], -26.2% (active). Further, the growth in assay [7] is -4.56% (active); in [8] it was 7.54% (active); in [9], 14.9%; in assay [10] it was 75.5%; in assay [11], 18.9%; in assay [12] it was 11.1%. Besides, the growth in assay [13] is -10.2% (active); in assay [14] it was 3.11% (active); in assay [15] it was -25.9% (active); in [16], 16.5%; in assay [17], -23.1% (active); in assay [18], 10.4%. Further, in [19], the growth is -8.74% (active).
On to `O=S(=O)(NCCNc1nccc(-n2cnc3ccccc32)n1)c1ccc(Br)cc1`, for which the growth was 97.3% in assay [1]; 76.5% in assay [2]; 107% in assay [3]; 87.2% in assay [4]; 101% in assay [5]; 74.2% in assay [6]. Besides, the growth is 87.2% in assay [7]; 100% in assay [8]; 103% in assay [9]; 107% in [10]; 99.9% in assay [11]; 88.4% in assay [12]. The growth is 103% in [13]; 88.2% in assay [14]; 101% in assay [15]; 91.2% in assay [16]; 96.5% in assay [17]; 96.2% in assay [18]. Also, the growth in assay [19] is 109%.
Take `C=C(C=O)[C@@H]1CC[C@]2(C)[C@H](C(=O)C=C3[C@H]4C[C@](C)(C(=O)OC)CC[C@]4(C)CC[C@]32C)[C@@]1(C)CCC#N`: the growth is 4.93% (active) in assay [1]; -53.6% (active) in assay [2]; 109% in assay [3]; 41.2% in assay [4]; 32.4% in assay [5]; -35.2% (active) in assay [6]. In addition, the growth was 52.5% in assay [7]; 104% in assay [8]; 13.6% in assay [9]; 86.4% in assay [10]; 6.32% (active) in [11]; 5.75% (active) in assay [12]. Further, the growth in [13] was -49.8% (active); in assay [14] it was -19% (active); in [16] it was 32%; in assay [17], 28.4%; in assay [18], -29.1% (active); in [19] it was -13.6% (active).
Consider `CCc1ccc(SC2c3ccc(N(CC)CC)cc3Oc3nc(N)c(C#N)c(N)c32)cc1` (stereo not drawn), for which the growth in assay [1] was -85.1% (active); in assay [2] it was -84.1% (active); in [3] it was -76.6% (active); in assay [4], 3.17% (active); in assay [5], -58.3% (active); in assay [6], -44.1% (active). Besides, the growth was -38.4% (active) in assay [7]; -0.807% (active) in assay [8]; -89.2% (active) in [9]; -52.8% (active) in assay [10]; -86.3% (active) in assay [11]; 1.74% (active) in [12]. For the same compound, the growth is -40.8% (active) in [13]; -83.8% (active) in assay [14]; -24.3% (active) in [16]; -76.2% (active) in [17]; -94.1% (active) in [18]; 6.57% (active) in assay [19].
With `CC(=O)C1=C(C)NC(NN)=NC1c1cccc(Cl)c1` (stereo not drawn), the growth in assay [1] was 99.9%; in assay [2], 103%; in assay [3], 96.7%; in [4] it was 99.2%; in [5], 112%; in assay [6], 99.9%. Also, the growth in [7] is 97.9%; in assay [8], 110%; in assay [9] it was 104%; in [10] it was 114%; in assay [11], 114%; in assay [12] it was 100%. The growth in assay [13] is 104%; in assay [14], 96.6%; in assay [16] it was 103%; in [17] it was 104%; in assay [18], 98.6%; in [19], 113%.
As for `COc1cc(/C=N/NC(=O)c2cn(C3CC3)c3c(OC)c(N4CC5CCCNC5C4)c(F)cc3c2=O)ccc1O` (stereo not drawn), the growth in [1] is 55.4%; in assay [2], 87.3%; in [3], 55.4%; in assay [4], 96%; in [5], -66.6% (active); in assay [6], 79.5%. Besides, the growth in assay [7] is 46.8%; in assay [8], -21.4% (active); in assay [9] it was -62.2% (active); in assay [10], 35.6%; in assay [11], 46.5%; in assay [12], -25.5% (active). For the same compound, the growth in assay [13] is 89.2%; in assay [14], -27.4% (active); in [16], 82.1%; in assay [17], 100%; in assay [18], -9.11% (active); in assay [19], 104%.
